# LASV entry inh – Lassa virus entry inhibition | hit rate 1.2% among 300,000 | Potency, µM (top dose mostly 37.9 µM), for inactives: top-dose activity change, negative = inhibition, hits mostly inhibitors | AID 540256 | Lassa virus pseudotype entry inhibition, cell reporter; calls by dose curve; tested in HEK293 cells; also: potency is read from the fitted curve at half-maximal effect; % is scaled to controls: 0 for no effect and ±100 for the full control effect; nearly all actives have a fitted effect of over 50% in size
# Marburg entry inh – blocks Marburg virus binding to or entry into cells; AID 540276; Potency, µM (series often up to 37.8 µM), for the others: at the highest dose activity change, negative = inhibition, most hits filed as inhibitors; hit rate 1.8% among 300,000; Marburg virus pseudotyped entry inhibition, cell reporter; calls by dose curve; tested in HEK293 cells; also: potency is read from the fitted curve at half-maximal effect; % is scaled to controls: 0 for no effect and ±100 for the full control effect
# HCV inh – blocks hepatitis C virus | Huh7.5.1 HCVcc-Cre infection, luciferase reporter, 44 h | Potency, µM (top dose mostly 41.8 µM), for the others: at the top dose activity change, negative = inhibition, actives largely listed as inhibitors | hit rate 3.4% among 340,000; active = well fitted inhibition curve with a large enough effect; inconclusive = small, poorly fitted or top-dose-only effect, or another doubt; inactive = no such curve, though single readings can be large or run the other way; also: potency is read from the fitted curve at half-maximal effect; % is scaled to controls: 0 for no effect and ±100 for the full control effect
#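 A cell-based infection assay in which seeded cells (1,000 per well) receive test compound after 4 h, are inoculated with HCVcc-Cre at approximately 0.5 moi, and are incubated 44 h before luminescence detection.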
# HCMV antiviral – blocks human cytomegalovirus replication; HFF cells, HCMV-luciferase reporter, 72 h; stronger effect = lower value; activity change, negative = inhibition, % at 57.5 µM; hit rate 4.5% among 410,000; in the data active = activity change below about -60%; inconclusive = no clear call, values can overlap the other calls; inactive = above about -39%; also: % is scaled to controls: 0 for no effect and ±100 for the full control effect
#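 Two compound doses tested in HFFs infected with HCMV-luciferase, MOI 1 PFU/cell, 72 h at 37C. Lysate luminescence read with OneGlo; data normalized against buffer-only and 10uM Salinomycin inhibitor controls.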
# FMDV antiviral – antivirals against foot and mouth disease virus | AID 1159524 | Potency, µM (doses to about 57.9 µM), for the others: at the highest dose activity change, negative = inhibition, hits mostly inhibitors | FMDV antiviral cell-based qHTS | hit rate 1.2% among 410,000; calls by dose curve; tested in HEK293T cells; also: read-out not given here; potency is read from the fitted curve at half-maximal effect; % is scaled to controls: 0 for no effect and ±100 for the full control effect; nearly all actives have a fitted effect of over 45% in size
# SARS PLpro yeast – inhibitors of SARS-CoV papain-like protease in yeast | S. cerevisiae expressing SARS-CoV PLpro, growth rescue | Potency, µM (highest dose often 32.9 µM), inactives show at the top dose activity, positive = growth rescue, most hits filed as activators | hit rate 0.19% among 330,000; calls by dose curve; also: potency is read from the fitted curve at half-maximal effect; 0% is about no effect; nearly all actives have a fitted effect of over 55% in size
# * marks the source's active call; other numbers are inactive results; ? = inconclusive; . = no result given; ! = not confirmed by another sample; [ ] = remark or other dose. This is a sample that favours compounds with a hit; in the whole collection about 8% have one here.
SMILES,LASV entry inh,Marburg entry inh,HCV inh,HCMV antiviral,FMDV antiviral,SARS PLpro yeast
CCN(CC)S(=O)(=O)c1ccc(NN=C(C#N)C#N)cc1,?,?,?,?,10µM*,-27%
COc1ccc(/C=N/NC(=O)c2ccccc2OCc2ccccc2)c(OC)c1,?,?,13µM*,?,-16%,-11%
Cc1ccc(SCC(=O)OCC(=O)N(CCC#N)c2ccccc2)cc1C,6%,28%,3%,-22,-26%,4%
Cc1ccc(N(C(=O)c2csnn2)C(C(=O)NC2CCCCC2)c2cccnc2)cc1C (stereo not drawn),-8%,-14%[46.1 µM],-4%,-14,9%,-3%
COc1ccc(N2CCN(c3ccc(N4C(=O)CC(C)C4=O)cc3[N+](=O)[O-])CC2)cc1 (stereo not drawn),.,.,-17%,-90*,?,-5%
CC(=O)OC1CC(OC(C)=O)[C@]2(C)C(CC(OC(C)=O)[C@@]3(C)C4=CC(=O)OC(c5ccoc5)[C@]4(C)CCC32)C1(C)C (stereo partly drawn),.,.,.,.,6%,.
O=C1Nc2cc(C(=O)NCCCN3CCOCC3)ccc2S/C1=C/c1cccc(Cl)c1,.,.,?,-24,?,2%
Cc1cccc(C)c1NC(=O)CN1C(=O)S/C(=C\c2cccn2-c2cccc(C(=O)O)c2)C1=O,10%,12%,2%,-73*,-10%,5%
O=C(c1ccc(F)cc1)N1CC(=O)N2[C@H](CO)[C@H](c3ccc(Br)cc3)[C@@H]2C1,.,.,.,-18,.,.
CC(=O)N(C(C)=O)n1c(/C=C/c2ccc([N+](=O)[O-])cc2)nc2ccccc2c1=O,.,?,-10%,-10,?,-9%
Cc1ccccc1Nc1nc(N)nc(COC(=O)c2c(C)noc2C)n1,-19%[46.1 µM],-27%[46.1 µM],?,-17,4%,0%
Cc1ccc(NS(=O)(=O)c2ccc3c(c2)oc(=O)n3C)cc1,-8%,?,-7%,-63*,9%,-1%
O=C(NCc1ccco1)c1nc2c(nnn2Cc2ccccc2Cl)c(=O)[nH]1,13µM*,?,?,-98*,.,9%
Cc1[nH]c2ccccc2c1SCc1n[nH]c(=S)n1C,.,.,-23%,-78*,-22%,2%
C[C@@H](C(=O)NC1CCCCC1)N1C(=O)N2CCc3c([nH]c4ccccc34)[C@@]2(C)C1=O,.,.,0.56µM*,10,?,-5%
COc1ccc(-c2noc(COc3cc(C)ccc3C)n2)cc1OC,8%[46.1 µM],0%[46.1 µM],.,-2,-18%,.
C[C@@H]1O[C@H](C2CC2)Cc2[nH]c(=S)[nH]c(=O)c21,.,.,.,11,0%,.
CCCc1cc(=O)n2nc(N3CCC(C(=O)N4CCN(c5cccc(OC)c5)CC4)CC3)sc2n1,.,.,?,-70*,?,-7%
CCOC(=O)c1cc(-c2ccccc2)nc2nc(N(CC)CC)sc12,?,?,14µM*,-90*,-25%,-2%
COc1cccc(C(=O)NCCc2sc(-c3cccc(C)c3)nc2C)c1,-14%[46.1 µM],.,.,5,5%,.
COc1ccc2c(c1)OC(C)CN(CC(=O)NCc1cn[nH]c1-c1ccc(F)cc1)C2 (stereo not drawn),.,.,.,.,-9%,.
CCC(CC)C(=O)Nc1cccc(-c2ccc3nncn3n2)c1,.,.,6%,17,-4%,4%
CC(=O)Nc1ccc(C(=O)Nc2ccc(S(=O)(=O)N3CCCCC3)cc2)cc1,0%,3%,?,-21,-9%,-1%
CC(C)(C)NC(=O)NC(=O)COc1ccc(Br)cc1Br,5.8µM*,?,-22%,84,?,-56%
CCS(=O)(=O)Nc1ccc(-c2cn3ccsc3n2)cc1,23%[46.1 µM],.,.,34,31%,.
O=C(Nc1cc(Sc2ccccn2)cc([N+](=O)[O-])c1)c1cccc(F)c1,?,?,?,-67*,32µM*,13%
Oc1ccccc1O,?,2.5µM*!,?,-27,-9%,.
Cc1ccccc1-c1cc(C(=O)Nc2sc(C)c(C)c2C(N)=O)c2ccccc2n1,16µM*,?,4.5µM*,-23,?,-12%
